Source: PubChem
Fluor 339 460: intrinsic fluorescence of library compounds, ex339/em460 – biochemical, MLSMR library, data from DPM-DC assay, artefact control, profiling panel. compound autofluorescence, ex339/em460 nm, NADH buffer; stronger effect = higher value; 1 = no-compound wells, NADH background. fluorescence fold increase at 10 µM. 5.5% of 65,000 active. AID 709;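 active = at 10 µM, mean starting fluorescence two-fold or more over control wells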;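 also: signal is the first read of a kinetic run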
Abs 340nm: compounds absorbing at 340 nm; compound absorbance at 340 nm, fold over control; fold change at 10 µM; 65,000 tested, under 10 active; AID 708;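 active = at 10 µM dose, initial 340 nm absorbance at least 2 fold that of control wells; inactive = change under 2 fold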;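 also: initial absorbance extrapolated from kinetic A340 decline of NADH oxidation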
PMK inhibit: inhibitors of Streptococcus pneumoniae phosphomevalonate kinase. purified PMK, PK/LDH-coupled NADH absorbance 340 nm. inhibition, % at 10 µM. 0.49% of 65,000 active. AID 539;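 active = top-ranked compounds by inhibition in the single 10 µM screen, taking a fixed number of the strongest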;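 also: 0% = full reaction with DMSO carrier and 100% = background rate without enzyme reaction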
Spn DPM-DC inh: inhibitors of Streptococcus pneumoniae diphosphomevalonate decarboxylase; purified DPM-DC, PK/LDH coupled NADH fluorescence; calls only at 10 µM; 0.49% of 65,000 active; AID 556;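 active = the 320 compounds with the highest percent inhibition in the single-dose primary screen, excluding strongly autofluorescent ones, cut at about 32% in these data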;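 also: kinetic rate of NADH fluorescence loss reporting ADP formed by the decarboxylase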
Spn MK inh: blocks S. pneumoniae mevalonate kinase; 0.48% of 65,000 active; inhibition, % at 10 µM; purified MK, PK/LDH-coupled NADH absorbance 340 nm;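 active = ranked among the strongest by inhibition in the single 10 µM screen, a fixed top-ranked set picked for dose follow-up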
NADH coupling: inhibitors of enzymes used to reach an NAD/NADH endpoint. 0.02% of 65,000 active. IC50, µM (doses to about 10 µM), for inactives: top-dose inhibition. coupled PK/LDH NADH assays, four targets;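 active = single-dose screening hits from any of four coupled enzyme assays that gave an IC50 when retested across doses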;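 also: the DPM-DC format reads NADH fluorescence rather than 340 nm absorbance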
* marks the source's active call; other numbers are inactive results; i = inactive; . = no result given; + = active, no number. In the library only some 6.8% were active in any assay of this set; here they are far more common.

SMILES	Fluor 339 460	Abs 340nm	PMK inhibit	Spn DPM-DC inh	Spn MK inh	NADH coupling
Cc1ccc2cc(C#N)c(NCCNC(=O)C3CC3)nc2c1C	3.2*	1	6	i	10	14%
O=C(CN(C(=O)CNS(=O)(=O)c1ccccc1)C1CCCC1)NCc1ccco1	1	0.99	25*	i	0	8%
CC(C)CC(=O)NCC(C)NC(=O)CC(C)C (stereo not given)	1.2	1	10	+	8	17%
CCSc1nc(-c2ccc(OC)cc2)ccc1C#N	2*	1	0	i	2	1%
Cc1ccc(-c2nnc(SCC(=O)N3CC(C)CC(C)C3)o2)cc1C (stereo not given)	1	0.99	0	i	5	2%
Cc1ccc(C2CC(=O)NC3=C2C(=O)CCC3)cc1Br (stereo not given)	1.1	1	12	i	1	4%
Cc1cc(N2CCCCCC2)nc(-c2ccccc2O)n1	3.8*	1.1	1	.	7	4%
Cc1ccsc1CN1CCN(c2ccccn2)CC1	1.1	1	0	i	45*	15%
Cc1ccc(S(=O)(=O)Nc2nc3ccccc3nc2NCc2ccco2)cc1	1.6	1.1	3	i	2	5%
CN1CCN(c2nc(-c3cccs3)cc(C(F)(F)F)n2)CC1	1.2	1.1	0	i	7	2%
Cc1nnc(SCC(=O)n2c3c(c4ccccc42)CCCC3)s1	1.1	1	0	i	2	2%
O/N=C1/CCCSc2ccccc21	1.1	1	8	i	4	4%
COc1cc(C)c(S(=O)(=O)n2ccc(C)n2)cc1C	1.1	1	0	i	10	3%
CCOC(=O)C1CCN(C(=O)Nc2ccc(Cl)cc2Cl)CC1	1	1	5	i	5	1%
CCOC(=O)c1cc2c(=O)n3ccccc3nc2n(CCOC)c1=NC(=O)c1ccncc1	2.2*	1.1	0	.	6	3%
Cc1[nH]c(=O)cc2ccccc12	0.99	1.1	7	i	0	3%
N#CCCN1CCN(S(=O)(=O)c2ccc(S(=O)(=O)NC3CCCC3)cc2)CC1	1	0.99	0	i	1	1%
COc1cccc(OCCCCN2CCCCC2)c1	1.1	1	0	i	55*	19%
COc1ccccc1COCC(O)CNCC1(N2CCCCC2)CCCCC1 (stereo not given)	1.1	1.1	16	i	41*	19%
Cc1[nH]c2ccccc2c1-c1nc2ccccc2[nH]1	1.4	0.99	10	i	8	6%
CCOC(=O)N1CCC(NC(=O)c2ccc3c(c2)N(C)CCS3)CC1	3.4*	1	9	.	0	3%
Cc1nn(CCC(=O)O)c2nc(-c3cccnc3)cc(C(F)(F)F)c12	4.9*	1.1	5	.	5	5%
COc1ccc2c(c1)C1(C)CC(C)(C)N2C(=O)N1c1ccccc1 (stereo not given)	1.4	0.98	0	+	2	10%
CSc1nc(-c2ccccc2O)nc(-c2ccccc2O)n1	1.1	1.1	10	i	8	9%
COCc1cc(=O)[nH]c(Nc2nc(C)c3ccc(C)cc3n2)n1	1	1	28*	i	0	10%
SMILES	Fluor 339 460	Abs 340nm	PMK inhibit	Spn DPM-DC inh	Spn MK inh	NADH coupling
c1coc(CNc2ncnc3sc4c(c23)CCCCC4)c1	1	1	16	i	4	7%
Cn1cnc2cc(NS(=O)(=O)c3ccc(Br)cc3)ccc21	0.95	1	0	i	5	2%
Cc1ccccc1OCCNC(=O)CNC(=O)c1ccccc1O	3.7*	1	9	.	4	7%
COc1cccc(CN(Cc2cccnc2)S(=O)(=O)c2ccc(-n3cnnn3)c(C)c2)c1	1.1	1	15	i	0	5%
COc1ccc(C(=O)Cn2c(=O)c(CCC(=O)O)nn3c4ccccc4nc23)cc1OC	2.8*	1.1	11	i	11	17%
CCCCc1cc(=O)oc2c(CN(C)C)c(O)ccc12	3.6*	1.1	8	.	10	9%
O=C1CSC(c2cn(-c3ccccc3)nc2-c2cccs2)N1CC1CCCO1 (stereo not given)	1	0.97	9	i	0	3%
O=c1cc(-c2ccccc2)c2ccc(O)c(CN3CCCCC3)c2o1	2.4*	1.2	4	i	2	5%
COc1cc(C2C(C#N)=C(N)Oc3cc(C)n(Cc4ccccn4)c(=O)c32)cc2c1OCO2 (stereo not given)	1.1	1	7	i	5	4%
OCCN(CCO)c1ncnc2c1sc1nc(N3CCOCC3)c3c(c12)CCCC3	1.5	1.1	3	i	0	6%
CC1CCCCN1C(=O)CSc1nnc(-c2c[nH]c3ccccc23)o1 (stereo not given)	1.1	1	19	i	0	8%
CCOC(=O)C1CCCN(C(=O)c2cc3c(=O)n4cccc(C)c4nc3n2C)C1 (stereo not given)	3.4*	1	12	.	3	2%
O=C(C1CCN(S(=O)(=O)c2ccc3ccccc3c2)CC1)N1CCN(c2ncccn2)CC1	1.2	1	8	i	10	6%
COc1ccc2nc3oc(C(=O)NC4CCN(Cc5ccccc5)CC4)cc3cc2c1	3.4*	1	10	.	3	15%
CCOc1ccc(CCNC(=O)C2CC(=O)N(C3CCCC3)C2)cc1OCC (stereo not given)	1.1	1.1	0	i	0	0%
Cc1ccc(NC(=O)N2CCC(c3nc4c(nnn4Cc4cccc(Cl)c4)c(=O)[nH]3)CC2)cc1	1.1	1	5	i	4	3%
CC1(C)Cc2nc3oc4c(N(CCO)Cc5ccccc5)ncnc4c3cc2CO1	2.4*	1	4	i	8	7%
c1ccc2c(c1)oc1c(NCCCn3ccnc3)ncnc12	1.1	1.1	4	i	2	2%
CCc1nn(C(C)C(=O)NC(C)CCc2ccco2)c(=O)c2cc3occc3n12 (stereo not given)	0.96	0.98	27*	i	0	11%
CCOC(=O)c1cc2c(=O)n3ccccc3nc2n(Cc2ccc(Cl)cc2)c1=N	2.3*	1	6	i	1	3%
CCOC(=O)c1nc(-c2ccccc2)oc1N(C)C	4.9*	1.1	9	.	0	5%
Oc1ccccc1/C=N/c1c(-c2ccco2)nc2ccccn12	3.6*	1.1	11	.	0	6%
COc1ccccc1N/C(N)=N/c1nc(CSc2ccc(C)cc2)cc(=O)[nH]1	1.1	1	12	i	11	8%
COc1ccccc1-c1nc(C#N)c(NCc2ccc(F)cc2)o1	3.9*	1	12	.	12	12%
